Compound activity: PubChem BioAssay, National Center for Advancing Translational Sciences (NCATS)
HPGD block: inhibitors of human 15-hydroxyprostaglandin dehydrogenase (HPGD). P15428. purified HPGD, NADH fluorescence kinetic, PGE2 substrate. Potency, µM, without a hit: at the top dose activity change, negative = inhibition, actives largely listed as inhibitors. hit rate 4.3% among 150,000. AID 894; note: potency is the fitted concentration of half-maximal effect
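20 nM HPGD preincubated 15 min at room temperature with compound in 50 mM Tris-HCl pH 8, 0.01% Tween 20. Started with 1 mM NAD+ and 30 uM prostaglandin E2; NADH fluorescence (360/450 nm) read 5 times over 30-s intervals, last minus first.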
ALDH1A1 inh: ALDH1A1 (human) enzyme inhibition; Potency, µM (doses to about 75.3 µM), inactives show at the top dose activity, negative = inhibition, hits mostly inhibitors; AID 1030; hit rate 7.3% among 220,000; Purified ALDH1A1, NADH fluorescence, propionaldehyde substrate; P00352;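 note: potency is the fitted concentration of half-maximal effect; plate controls were no enzyme wells and a reference inhibitor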
IMPase Li cell: IMPase inhibition in cells with lithium potentiation; hit rate 0.35% among 210,000; AID 1457; Potency, µM (titrated, usually from 59.4 µM), without a hit: top-dose activity, negative = IMPase inhibition, hits mostly inhibitors; CHO-M1 cells, IP1 TR-FRET (IP-One), carbachol + lithium; active = well fitted curve in the direction sought with a large enough effect; inconclusive = small, poorly fitted or top-dose-only effect, or another doubt; inactive = no such curve, though single readings can be large; an effect the other way counts as inactive or inconclusive;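 note: IP1 builds up when IMPase is blocked and the TR-FRET signal falls; potency is the fitted concentration of half-maximal effect; plate controls were basal vehicle for no effect and high inhibitor control for full effect; nearly all actives have a fitted effect of over 50% in size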
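CHO cells stably expressing M1 receptor (2000/well, cultured 16–30 h) treated 30 min at 37C with compound plus low lithium. Cytosolic IP1 by TR-FRET (665/620 ratio and 620 channel) after 10 min lysis; AC50 by Hill fit.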
IMPase inh: IMPase inhibition in cells | P97697 | AID 901 | inhibition (IP1 accumulation), % at 46.1 µM | 120,000 tested, under 10 active | CHO-M1 cells, IP1 accumulation, HTRF TR-FRET ratio; active = well fitted curve in the direction sought with a large enough effect in the signal ratio, not every such curve was filed as active; inconclusive = small, poorly fitted or top-dose-only effect, or a change in a side signal; inactive = no such curve, though single readings can be large or run the other way; the % refers to the signal ratio;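 note: cells stimulated with carbachol in lithium chloride buffer; plate controls were DMSO basal wells for no effect and reference inhibitor wells for full effect; higher means more IMPase inhibition seen as more IP1 and lower FRET ratio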
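Elevated IP1 in lysates lowers TR-FRET signal (665/620 ratio and 620 channel reported). Cells were CHO-M1, given carbachol (50 uM as added) plus 50mM LiCl, pH 7.4, 30 min, 37C; compounds titrated up to 46 uM; AC50 by Hill equation.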
PNC inhibitor: perinucleolar compartment assembly inhibition; PC3M PTB-GFP, PNC prevalence imaging, 16 h; active compounds read low; activity change (PNC), negative = inhibition, % at 10 µM; hit rate 3.1% among 140,000; AID 2417;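 active = readout at or below -70, meaning at least 70% loss of cells showing the perinucleolar compartment, a nuclear body marking cancer cells; inconclusive = readout between -30 and a set limit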;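 note: plate controls were DMSO wells for no effect and camptothecin positive control wells for full effect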
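Compounds are pinned in duplicate onto adhered PC3M cells stably expressing GFP-tagged PTB and incubated 16 h at 37 C. Cells are then fixed, nuclei stained with Hoechst, and PNC-positive cells counted.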
12-hLO inh: blocks human 12-lipoxygenase activity | P18054 | purified 12-hLO, xylenol orange hydroperoxide absorbance | Potency, µM (highest dose often 57.1 µM), for the others: at the top dose activity change, negative = inhibition, actives largely listed as inhibitors | hit rate 0.12% among 150,000 | AID 1452; active = well fitted curve in the direction sought with a large enough effect; inconclusive = small, poorly fitted or top-dose-only effect, or another doubt; inactive = no such curve, though single readings can be large; an effect the other way counts as inactive or inconclusive; note: potency is the fitted concentration of half-maximal effect; nearly all actives have a fitted effect of over 55% in size
Target sequence (P18054 whole entry, looked up): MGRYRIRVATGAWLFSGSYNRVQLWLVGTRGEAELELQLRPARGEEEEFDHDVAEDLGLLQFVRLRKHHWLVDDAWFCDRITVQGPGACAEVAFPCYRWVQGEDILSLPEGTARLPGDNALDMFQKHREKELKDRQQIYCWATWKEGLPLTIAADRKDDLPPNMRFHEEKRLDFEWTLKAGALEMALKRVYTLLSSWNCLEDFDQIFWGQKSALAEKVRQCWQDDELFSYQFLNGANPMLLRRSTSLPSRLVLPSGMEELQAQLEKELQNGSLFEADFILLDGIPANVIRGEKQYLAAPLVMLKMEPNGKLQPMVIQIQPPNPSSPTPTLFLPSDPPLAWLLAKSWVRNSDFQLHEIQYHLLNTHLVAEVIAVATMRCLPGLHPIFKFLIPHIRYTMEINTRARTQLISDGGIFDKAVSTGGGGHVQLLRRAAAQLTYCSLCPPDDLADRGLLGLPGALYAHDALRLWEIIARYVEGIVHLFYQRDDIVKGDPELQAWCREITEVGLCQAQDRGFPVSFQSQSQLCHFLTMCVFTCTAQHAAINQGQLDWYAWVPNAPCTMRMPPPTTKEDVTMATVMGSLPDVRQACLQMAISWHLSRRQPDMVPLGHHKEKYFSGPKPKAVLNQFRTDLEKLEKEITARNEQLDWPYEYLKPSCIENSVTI
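Lipoxygenase turnover measured by absorbance at 573 and 405 nm after Fe-XO development. Human 12hLO 150 nM, arachidonate 40 uM, pH 7.0 Hepes buffer with detergent; 15 min compound preincubation, 30 min reaction.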
* marks the source's active call; other numbers are inactive results; ? = inconclusive; . = no result given; [ ] = remark or other dose. A selection: hits, their analogues and other compounds. The true share with any hit is near 11%. Unless noted, calls come from the whole dose curve; as a rule, active = well fitted inhibition curve with a large enough effect (not every such curve was filed as active); inconclusive = small, poorly fitted or top-dose-only effect, or another doubt; inactive = no such curve, though single readings can be large or run the other way. Unless noted, % is set by controls: 0 for no effect and ±100 for the full control effect.

SMILES	HPGD block	ALDH1A1 inh	IMPase Li cell	IMPase inh	PNC inhibitor	12-hLO inh
COCCCN1C(=O)/C(=C/c2ccc(CNS(=O)(=O)c3ccccc3)o2)C(C(=O)OC)=C1C	.	35µM*	27%	.	.	.
COc1cc(OC)c(C2CC(=O)N3CN(C)CSC3=C2C#N)cc1OC (configuration not stated)	8.9µM*	8.9µM*	-2%[38.3 µM]	7	-3	-3%
O=C(CSc1nc2ccc(Nc3nc(N4CCOCC4)nc(N4CCOCC4)n3)cc2s1)N1CCOCC1	22µM*	4%	5%	.	-2	-4%
CCCCc1cc2c(cn1)=C(OC(=O)c1cnc3ccccc3n1)C(C)(OC(=O)CC)C(=O)C=2 (configuration not stated)	-8%	3.2µM*	5%	.	.	4%[11.4 µM]
CC(=O)Nc1ccc(S(=O)(=O)Nc2nnc(CC(C)(C)C)s2)cc1	.	3%	14%	.	.	.
O=C(Nc1cccnc1)c1ccc(-c2ccccc2)cc1	.	11%	0%	.	.	.
O=C(CSc1nnnn1C1CCCC1)N1CCN(C(=O)c2ccco2)CC1	-2%	14µM*	-2%	18	42	2%
O=C(CN1CCCCCC1)Nc1ccccc1	.	7.9µM*	6%	.	.	.
C=CCN(c1ccc(C(=O)NC(C)C)cc1)S(C)(=O)=O	-15%	2%	36%[38.3 µM]	5	?	-2%
COc1ccc(-c2csc(NC(=S)NC(=O)c3cccs3)n2)cc1Br	.	2%	.	.	.	.
Cc1cc(S(=O)(=O)Nc2cccc(C(=O)O)c2)c(C)c(S(=O)(=O)c2ccccc2)c1	.	.	.	0	.	.
O=C1c2cccc3cc(Br)cc(c23)C(=O)N1Nc1ccc(Br)cc1	-3%	12%	4%	.	?	-1%
c1ccc(OCCOCCN2CCN(C(c3ccccc3)c3ccccc3)CC2)cc1	-12%	?	18%	.	45	-14%
O=C1c2ccccc2C(=O)N1CCSc1n[nH]c(=S)s1	?	2.2µM*	20%[38.3 µM]	1	-9	-6%
O=C(Nc1ccc(N2CCN(C(=O)c3ccccc3)CC2)cc1)c1ccc([N+](=O)[O-])o1	.	11µM*	29%	.	.	.
CCCCC1=CC2=CC(=O)C(C)(OC(=O)CC)C(=O)C2=CN1CCCN(CC)CC (configuration not stated)	1%	3%[13.5 µM]	6%	.	.	0%[11.4 µM]
CC1CC(C)CN(C(=O)COC(=O)c2cc3ccccc3cc2O)C1 (configuration not stated)	-23%	-6%	4%[38.3 µM]	16	41	-13%
CC(C)C[C@@H](CC(=O)N[C@H](CC(=O)N[C@@H]1CCCC[C@H]1C(=O)N[C@H](CC(=O)N[C@@H](CCC(=O)O)CC(=O)O)CC(C)C)C(C)C)NC(=O)[C@@H]1CCCC[C@H]1N	-3%	?	5%	.	.	-1%
CC1CCN(CCCNC(=O)c2ccc3c(=O)n(Cc4ccc(Cl)cc4)c(=S)[nH]c3c2)CC1	.	16µM*	1%	.	.	.
COc1ccc(OC)c(C2C(C#N)=C(N)Oc3cc(C)[nH]c(=O)c32)c1 (configuration not stated)	-13%	-1%	-8%[38.3 µM]	3	2	0%
Cc1cccn2c(=O)c(/C=C(\C#N)S(=O)(=O)c3ccccc3)c(N3CCC(C(N)=O)CC3)nc12	28µM*	?	8%[38.3 µM]	4	22	-13%
Cc1ccc(OCCNC(=O)/C=C/c2ccco2)cc1C	.	11µM*	-1%	.	.	.
O=C(Nc1ccc2c(c1)OCCO2)c1cccs1	20µM*	?	-1%	5	?	8%
CCOc1ccccc1OCC(=O)Nc1ccc(S(=O)(=O)N(C)C)cc1	-13%	-8%	18%[38.3 µM]	6	-86*	-6%
COc1ccc2c(c1)-c1nc(/N=C/c3ccc(O)c(OC)c3)sc1CC2	-26%	25µM*	3%	.	-8	-7%
SMILES	HPGD block	ALDH1A1 inh	IMPase Li cell	IMPase inh	PNC inhibitor	12-hLO inh
Cc1cccc(C)c1NC(=O)C1=C(O)c2sccc2N(C)S1(=O)=O	.	-5%	2%	.	.	.
O=C(C[n+]1cnn(CC(=O)c2ccc(Cl)cc2Cl)c1)c1ccc([N+](=O)[O-])cc1	0%	20µM*	2%	6	-15	3%
C=C1CC[C@H](O)C/C1=C/C=C1\CCC[C@]2(C)[C@@H]([C@H](C)CC[C@@H](O)C(C)(C)O)CC[C@@H]12	-3%	-7%	2%	.	.	0%
O=C(C1=C(O)C(=O)N(c2nccs2)C1c1ccccc1)c1cc2ccccc2o1 (configuration not stated)	.	22µM*	.	.	.	.
CCCN1Cc2cccc(C(=O)NCCCOC(C)C)c2C1=O	-10%	22µM*	18%[38.3 µM]	7	9	-1%
CC(=O)c1cc(C#N)c(Oc2cc(C)cc(C)c2)nc1C	-7%	6%	-16%[38.3 µM]	1	-114*	-5%
CN1CCN([C@@H](c2ccccc2)c2ccc(Cl)cc2)CC1	-3%	5%[20.9 µM]	9%	11[20.6 µM]	.	4%[25.6 µM]
O=C(O)CCCCn1c(SCC(=O)Nc2ccccc2C(F)(F)F)nc2ccsc2c1=O	-18%	-11%	2%	.	-113*	-4%
CCOC(=O)/C=C1\CC(=O)Nc2cc(C)c(C)cc2N1	51%	-2%	-3%[38.3 µM]	-3	-10	-2%
COc1ccc(C(=O)/C=C/c2ccc(OC)c(O)c2)c(F)c1	32µM*	4%	-1%	4	-25	-27%
O=[N+]([O-])c1ccc(/C=N/n2c(C3CCCCC3)n[nH]c2=S)cc1	4.5µM*	-2%	10%[38.3 µM]	5	6	-7%
O=C1C(Cl)=C(NCC2CCCO2)C(=O)N1C1CCCCC1 (configuration not stated)	-25%	4µM*	7%[38.3 µM]	3	59	1%
Cc1cc(C)nc(SCCc2ccncc2)n1	-21%	25µM*	18%[38.3 µM]	8	?	-13%
COc1ccccc1N1CCN(CCCCNS(=O)(=O)c2cccc3c(N(C)C)cccc23)CC1	-15%	?	-4%	-7	.	-7%
CCc1cc2ccc(C)cc2nc1SCC(=O)N1CCN(C(=O)c2ccco2)CC1	?	10µM*	28%[38.3 µM]	11	20	-13%
c1ccc(CN2CCOCC2)cc1	-5%	6%	17%[38.3 µM]	8	-22	-6%
COC(=O)Cn1c(O)c(N=NC(=O)c2ccc3c(c2)OCO3)c2ccccc21	.	1.8µM*	11%	.	.	.
Cc1ccc(-c2nnc(Nc3cccc(O)c3)c3ccccc23)cc1S(=O)(=O)N1CCCCC1	.	.	.	-6	.	.
C=Cc1ccccc1Cl	-7%	?	6%	.	.	5%
